Measured values reported in the OligoGym collection.

Each sequence was assayed against HOOK2 (assay: pooled miR-30 sensor sort-seq; sequence = guide strand). Settings: shRNA.
Note: reference of the scale not given here.

| Sequence | sensor-assay potency score (higher = more potent) |
| --- | --- |
| TTTTTCTCGCAACTGATGGCAC | -0.412 |
| TCAGCTTCCAGTTGGGACCTGG | -0.00912 |
| TACTAGGCTCCGTAAGACCATC | -1.58 |
| TTCCATGGTCTGCATGACCATG | -1.55 |
| TGGAACGTCTGTAACCAGGTGA | 0.0642 |
| TACGTCTCTGGTGACAGGGAGT | -0.714 |
| TCACTTAGGAAATAGTACCTGC | -0.233 |
| TTCTGACACAGGATGCGCCAGG | -0.785 |
| ATGGTCTGCATGACCATGCGGG | -1.25 |
| TCCTCTGCAACTCCAGATCTGC | -1.56 |
| TTTCTCAAAGTCCATCTCCAGG | -1.2 |
| TTAGGAAATAGTACCTGCGGGA | -0.0973 |

Each sequence was assayed against HOXA6 in the same assay as above. Settings: shRNA.

| Sequence | sensor-assay potency score (higher = more potent) |
| --- | --- |
| TGAGGTGTACGTCTTGTCCGGG | -0.648 |
| TTGGCGATCTCGATGCGGCGGC | -0.809 |
| TTGGTAGAAACAAGGTGAGGTG | -0.106 |
| TTATCAGAATAGAAACACGAGG | -1.05 |
| TTGTCCGGGAGACTCGACGCCC | -0.988 |
| ATTGATGAGCTTGTTTTCCTTT | 0.0267 |
| TATCAGAATAGAAACACGAGGC | -0.218 |
| TTGTACTGCTGCTCGGGAGAAA | -0.818 |
| TGTACTTCCGGTCGGCGCCTTC | -0.845 |
